From PubChem BioAssay (NCI) come the findings set out here.

SMILES strings stand for the structures. This is part of a sample that, as a whole, favours compounds with a hit. Of some 83,000 tested, about 20% had one in any assay.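 How to read the values: 0–100, growth inhibition (40 = 60% inhibited); 0, no net growth; -100 to 0, cell death (-40 = 40% of starting cells died; -100 = all dead).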 A number with no mark means an inactive call. Calls of active or inactive are those of the source. The calls were made as follows: active = growth percent below 10; inactive = the rest.

The test deals with HL-60(TB) leukemia. Kind of test: NCI-60 one-dose screen, 48 h (100 = growth as untreated, 0 = no growth, -100 = all killed). The following applies: 10 µM unless noted.
With `CCOC(=O)c1ccoc1`, the growth is 118%.

Turning to `COc1cc(NC(=O)c2cc3ccccc3cc2O)c(OC)cc1Cl`, the growth is -29.2% (active).

On to `CCN(CC)CC(=O)Nc1cccc(C(=O)OC(C)C)c1`, for which the growth was 93%.

As for `Cc1ccc2cccc(OC(=O)Nc3cccc(C(F)(F)F)c3)c2n1`, the growth was 67%.

Consider `Cc1cc(NC(=O)CNc2nc(Oc3ccc(F)cc3)nc(-c3ccc(F)cc3)n2)ccc1Cl`, for which the growth is 96.4%.

For `Nc1ccc(S(=O)(=O)Nc2cc(F)cc(F)c2)cc1`, the growth was 73%.

Turning to `O=C(Nc1cccc2ccccc12)c1cc2ccccc2cc1O`, the growth is 9.13% (active).

For the compound `O=C(/C=C/c1cccc(Cl)c1)c1cccc(OCCCOc2cccc(C(=O)/C=C/c3cccc(Cl)c3)c2)c1`, the growth was 93.1%.

For `CSc1nc(C)c(C(=O)CCN2CCN(c3ccccn3)CC2)s1`, the growth is 102%.

On to `Cc1ccccc1N1C(c2ccccc2)=NNC12C=CC(=O)C=C2Cl` (stereo not given), for which the growth is 82.4%.

`COc1cccc(OC)c1Oc1c(-c2nc3ccccc3s2)c(C)nn1-c1ccccc1`: the growth is 81.8%.

In the case of `N#Cc1c(-c2ccccc2)cc(-c2ccccc2)n(CCCC(=O)NO)c1=O`, the growth is 10.2%.

On to `NC(N)=N/N=C(\c1ccccc1)C(O)c1ccccc1` (stereo not given), for which the growth is 96.7%.

Take `Cc1nn(-c2ccc(Br)cc2)c2nc3[nH]c(=O)[nH]c(=O)c3nc12`: the growth is 120%.

In the case of `O=S1(=O)N(Cc2ccccc2)[C@@H](Cc2ccccc2)[C@H](O)[C@H](O)[C@H](Cc2ccccc2)N1Cc1ccccc1`, the growth was -4.17% (active).

Regarding `CCN(CC)CCOC(=O)N1c2ccccc2Sc2ccccc21`, the growth is 88.1%.

Take `CC(Sc1nc2sc3c(c2c(=O)n1-c1ccc(Cl)cc1)CCCC3)C(=O)Nc1nc(-c2ccc(Br)cc2)cs1` (stereo not given): the growth was 98.6%.

For the compound `O=C1OCC2=C1C(c1ccccc1)c1cc3c(cc1N2CCO)OCCO3` (stereo not given), the growth was -14.1% (active).

In the case of `CCC(=O)OC1=CN2C(=NC(c3ccc(N)cc3)=CC2c2cc(OC)c(OC)c(OC)c2)S1` (stereo not given), the growth is 36.5%.

Regarding `Cc1ccc(CS/C(=C\c2ccc([N+](=O)[O-])cc2)C(=O)c2ccc(F)cc2)cc1`, the growth is 30.4%.

On to `CS(=O)(=O)c1ccc(-c2cc3c(oc2=O)-c2ccccc2OC3O)cc1` (stereo not given), for which the growth is 93.5%.

For the compound `Fc1ccc(Nc2ncnc3ccc(-c4cnc5[nH]ccc5c4)cc23)cc1Cl`, the growth was -22.3% (active).

With `COc1ccc2[nH]c(O)c(/C=c3/ccc4c(c3)N=C(c3ccc(C(F)(F)F)cc3)N=4)c2c1`, the growth is 94.4%.

On to `CCOC(=O)C1=CCC(n2cc(F)c(=O)[nH]c2=O)O1` (stereo not given), for which the growth was 83.6%.

As for `CC1(C)N=C(N)N=C(N)N1c1ccc(S(=O)(=O)Nc2nccs2)cc1`, the growth was 101%.

Regarding `COc1ccc2c(c1)/C(=C\c1c[nH]c3ccc(OC)cc13)C(=O)N2`, the growth is 20.8%.

For `CN(C)C1CCC(NC2=CC(=O)C=CC2=O)CC1` (stereo not given), the growth is 114%.

Turning to `COc1cc2c3c(c1O)-c1ccccc1[C@@H]1OC(=O)N(CC2)[C@H]31`, the growth was 112%.

`Cn1c(=O)[nH]c2ccccc2c1=O`: the growth was 111%.

As to `Cc1cc(C(=O)c2ccccc2)c(C)c2c1[nH]c1ccc(Cl)cc12`, the growth is 1.08% (active).

On to `O=C(NNC(=S)Nc1ccccc1)c1cc2ccc1CCc1ccc(cc1)CC2`, for which the growth is 77.1%.

With `COc1ccc2c(O)c(/C=C3\N=Nc4nc(C)ccc43)oc2c1CC1CCNCC1`, the growth is 94.3%.

For the compound `CC(C)c1ccc(Cc2cnc(NC(=O)c3cc(Br)cs3)s2)cc1`, the growth is -24% (active).

In the case of `COc1ccc(C(=O)CSc2nc(-c3cc(OC)ccc3OC)cc(-c3ccc(OC)cc3)c2C#N)cc1`, the growth was 98.3%.

Consider `Cc1ccc(/C=C2\C(=O)N(C)c3ccc(S(=O)(=O)Nc4ccc(C(C)(C)C)cc4)cc32)s1`, for which the growth was 93.1%.

As to `COc1ccc(NC(=O)c2sc3nc4c(cc3c2N)CCCC4)cc1`, the growth is -14.6% (active).

Take `Cc1cc(C(=C2C=CC(=Nc3ccccc3)C=C2)c2ccc(Nc3ccccc3)cc2)ccc1N`: the growth was 5.66% (active).

With `CC12OC(CC(O)C1O)n1c3ccccc3c3c4c(c5c6ccccc6n2c5c31)C(=O)N(CCN1CCOCC1)C4=O` (stereo not given), the growth was 7.54% (active).

On to `COc1ccc(Nc2nccc(N3CCN(c4c5ccc(Cl)cc5nc5ccc(OC)cc45)CC3)n2)cc1`, for which the growth was 15.4%.

For the compound `CCc1c2c(nc3ccc(OCc4ccc(B5OC(C)(C)C(C)(C)O5)cc4)cc13)-c1cc3c(c(=O)n1C2)COC(=O)[C@]3(O)CC`, the growth was -1.71% (active).
